Among the data in ChEMBL document CHEMBL3433997, “St. Jude Leishmania screening dataset” (2016) are inhibition values, retold here.

Type in all cases: functional
In test [1] the target is Solute carrier family 2, facilitated glucose transporter member 1 (Homo sapiens) (UniProt P11166). Nature of the test: ST_JUDE_LEISH: Cytotoxicity at 2uM final concentration against transgenic Leishmania Mexicana promastigotes LmGLUT1 that are glucose transport deficient and complemented with the human glucose transporter GLUT1. Activity is measured by DNA content using SYBR green in vitro.
Chain of Solute carrier family 2, facilitated glucose transporter member 1 (Homo sapiens) (P11166 whole entry): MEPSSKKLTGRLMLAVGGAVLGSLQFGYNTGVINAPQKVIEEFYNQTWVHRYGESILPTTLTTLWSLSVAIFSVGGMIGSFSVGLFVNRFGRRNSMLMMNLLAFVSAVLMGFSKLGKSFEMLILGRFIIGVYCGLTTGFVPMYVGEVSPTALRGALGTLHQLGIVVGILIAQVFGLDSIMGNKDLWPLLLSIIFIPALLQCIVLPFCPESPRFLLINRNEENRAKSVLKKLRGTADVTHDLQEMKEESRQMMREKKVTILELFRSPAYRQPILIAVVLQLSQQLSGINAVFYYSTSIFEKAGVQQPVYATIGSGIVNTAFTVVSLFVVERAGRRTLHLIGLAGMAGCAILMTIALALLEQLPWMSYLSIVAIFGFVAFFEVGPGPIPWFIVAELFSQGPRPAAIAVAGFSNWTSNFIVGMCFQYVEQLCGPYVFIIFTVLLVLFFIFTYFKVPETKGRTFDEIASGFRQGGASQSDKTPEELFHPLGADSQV

The target of test [2] is Hexose transporter 1 (Plasmodium falciparum) (UniProt O97467). Nature of the test: ST_JUDE_LEISH: Cytotoxicity at 2uM final concentration against transgenic Leishmania Mexicana promastigotes LmPfHT that are glucose transport deficient and complemented with the Plasmodium falciparum hexose transporter. Activity is measured by DNA content using SYBR green in vitro.
The target of test [3] is Glucose transporter (Leishmania mexicana) (UniProt O61059). Nature of the test: ST_JUDE_LEISH: Cytotoxicity at 2uM final concentration against transgenic Leishmania Mexicana promastigotes LmGT2 that are glucose transport deficient and complemented with the L. Mexicana glucose transporter 2. Activity is measured by DNA content using SYBR green in vitro.

With `O=C(N[C@@H](Cc1ccccc1)C(=O)NC1CCCCC1)c1ccc(O)c(-c2cccc(C(F)(F)F)c2)c1`, the inhibition came to 3.98% in test [1], 5.95% in test [2] and 5.39% in test [3].

As for `COc1ccc2nccc([C@@H](O)CN3CCC(NCCOc4c(C)cccc4F)CC3)c2c1`, the inhibition in test [1] is 5.89%; in test [2], 3.49%; in test [3], 4.05%.

`CC1CCC(NCc2ccc3c(CNC4CCC(C)CC4)c(O)ccc3c2O)CC1` (centres undefined): the figures for the inhibition in test [1], in test [2] and in test [3] were 1.24%, -0.12% and -1.56%, respectively.

As to `FC(F)(F)c1ccc2[nH]c(-c3ccc(-c4ccc(CN5CCN(c6ccncc6)CC5)cc4)cc3)nc2c1`, the inhibition in test [1] was 77.4%; in test [2], 85.7%; in test [3], 69%.

As to `Cc1nc(N)nc(N)c1C#CC1CCCC1`, the inhibition in test [1] turned out to be 5.81%; in test [2] it was 6.82%; in test [3] it was 2.76%.

As for `CCc1cn2c3c(cc(C(=O)N[C@@H](Cc4cc(F)cc(F)c4)[C@H](O)CNC4CC4)cc13)N(C)S(=O)(=O)CC2`, the inhibition in test [1] came out at 3.44%; in test [2], 2.48%; in test [3] it was 3.48%.

`COc1cc2c(cc1C(F)(F)F)N(C(=O)Nc1cc(F)cc(-c3cncnc3)c1)CC2`: the inhibition came to 11.6% in test [1], 1.94% in test [2] and 0.07% in test [3].

With `COc1ccc(C(=O)NC2CCN(c3ccnc4cc(Cl)ccc34)C2)cc1` (centres undefined), the inhibition in test [1] came to 1.59%; in test [2], 1.83%; in test [3], 0.51%.

For `CCOc1ccccc1CNc1nccc(NCc2ccccc2OC)n1`, the figures for the inhibition in test [1], in test [2] and in test [3] were 2.53%, 4.16% and 2.05%, respectively.

Consider `Cc1cc(N[C@@H](Cc2ccccc2)C(=O)Nc2ccccc2)nc(NCCN2CCCC2)n1`, for which the inhibition was -2.01% in test [1], -2.84% in test [2] and -2.29% in test [3].

Take `Cc1noc(C)c1-c1cccc(CNCc2ccc(-c3cccc(-c4nc5cccc(C)c5[nH]4)c3)cc2)c1`: the inhibition is 0.9% in test [1], -2.28% in test [2] and -4.14% in test [3].

`CCc1ccc(Cc2cnc3nc(N)nc(N)c3c2C)cc1`: the values for the inhibition in test [1], in test [2] and in test [3] were 8.4%, 13.2% and 8.26%, respectively.

On to `Nc1ncc(-c2ccsc2)cc1-c1nc2ccccc2[nH]1`, for which the inhibition worked out at 2.86% in test [1], 6.79% in test [2] and 2.5% in test [3].

For the compound `Cc1cccc2nc(-c3ccc(-c4cccc(NC(=O)C(=O)c5cccn5C)c4)cc3)[nH]c12`, the values for the inhibition in test [1], in test [2] and in test [3] were 4.58%, 2.19% and 2.29%, respectively.

On to `N#Cc1ccc(Sc2nnc(-c3ccccc3Cl)n2CC2CCCCC2)cc1[N+](=O)[O-]`, for which the figures for the inhibition in test [1], in test [2] and in test [3] were 2.9%, 3.12% and 0.82%, respectively.

Consider `Cc1nn(C)c(C)c1CN(Cc1nc(-c2cccc(Oc3ccccc3)c2)oc1C)C1CC1`, for which the inhibition is 4.08% in test [1], 4.11% in test [2] and 5.34% in test [3].

For the compound `Cc1cc(Nc2ccc(C)c(C)c2)n2nc(C)nc2n1`, the values for the inhibition in test [1], in test [2] and in test [3] were 5.08%, 5.03% and 5.46%, respectively.

For the compound `COc1ccc2nc(C)cc(Nc3ccc(Oc4ccc5ccccc5c4Cl)c(Cl)c3)c2c1`, the inhibition was determined as 13.7% in test [1], 12.6% in test [2] and 8.39% in test [3].

In the case of `Cc1cc(C2CCN(CCCCNC(=O)c3ccc(-c4ccc(C(F)(F)F)cc4)cc3)CC2)c(C)cc1OCC#N`, the inhibition in test [1] was -0.43%; in test [2], 1.3%; in test [3] it was -0.09%.

As to `CC(C)Nc1cc(C(=O)N[C@@H](Cc2ccccc2)[C@H](O)CNCc2cccc(C(F)(F)F)c2)c(F)c(N2CCCCS2(=O)=O)c1`, the inhibition in test [1] came to 7.12%; in test [2], 6.09%; in test [3], 7.07%.

For `Nc1c2c(nc3ccc(NC(=O)c4ccc([N+](=O)[O-])cc4)cc13)CCCC2`, the inhibition was -1.93% in test [1], -0.82% in test [2] and -1.11% in test [3].

Take `Nc1cccc(CNCc2ccc(-c3ccc(-c4nc5ccccc5[nH]4)s3)cc2)c1`: the inhibition in test [1] is 2.71%; in test [2], -0.53%; in test [3], 2.48%.

As for `COc1ccc(CNC2CCN(C)CC2)cc1-c1ccc(S(=O)(=O)NCCc2ccccn2)s1`, the inhibition was -2.94% in test [1], -0.03% in test [2] and 0.29% in test [3].

In the case of `Cc1c(-c2cccc(CNCCc3ccc(Cl)cc3)c2)cnc(N)c1C`, the results for the inhibition in test [1], in test [2] and in test [3] were -3.87%, -2.81% and -1.41%, respectively.

In the case of `Cc1cc2c(cc1C(F)(F)F)N(C(=O)Nc1cc(C(=O)NCCN(C)C)cc(C(F)(F)F)c1)CC2`, the values for the inhibition in test [1], in test [2] and in test [3] were 4.3%, 2.66% and 3.69%, respectively.

On to `CN1CCN(CCCN(C(=O)Nc2cc(C(F)(F)F)cc(C(F)(F)F)c2)c2ccccc2Cc2ccccc2)CC1`, for which the inhibition in test [1] was 0.6%; in test [2], 0.83%; in test [3], -8.69%.

On to `CN1CCCN(Cc2cccc(-c3cccc(NC(=O)c4cccc(C#N)c4)c3)c2)CC1`, for which the values for the inhibition in test [1], in test [2] and in test [3] were 12.8%, 11.4% and 10.3%, respectively.

On to `COC(=O)c1cccc(CNCc2ccc(-c3ccc(-c4nc5cc(F)ccc5[nH]4)cc3)cc2)c1`, for which the inhibition in test [1] worked out at 13%; in test [2] it was 6.26%; in test [3], 4.98%.

Consider `COc1ccc(NC(=O)[C@H](CC(C)C)Nc2cc(C)nc(NCC3CCCCC3)n2)cc1`, for which the results for the inhibition in test [1], in test [2] and in test [3] were 3.07%, 2.78% and 0.83%, respectively.

Take `COc1ccccc1CN1CCC(NC(=O)c2ccc(-c3cccc(Cl)c3)s2)CC1`: the inhibition in test [1] is 8.99%; in test [2], 8.66%; in test [3], 2.23%.

As for `CC1(C)NC(N)=NC(=N)N1OCCCOc1cccc(Cl)c1`, the inhibition in test [1] turned out to be 3.04%; in test [2] it was 5.38%; in test [3] it was 2.82%.

In the case of `O=C(NCc1ccc(Cl)c(Cl)c1)c1ccc(C2CCCN(Cc3ccc4[nH]cnc4c3)C2)cc1` (centres undefined), the inhibition worked out at 5% in test [1], 9.77% in test [2] and 6.17% in test [3].

`Cc1c(-c2ccc3c(c2)C(NCCCN2CCCCC2)CC3)cnc(N)c1C` (centres undefined): the inhibition was determined as 0.7% in test [1], 0.89% in test [2] and 2.57% in test [3].
